By AC50 is commonly meant the concentration at which the activity in the assay is half-maximal.

Active and inactive are the calls of the source. Rule for the calls: active = hit-call score of the fitted dose curve at least 0.9, where 1 is the maximum; inactive = score below 0.9.

The text below walks through data of PubChem BioAssay (EPA / NIEHS).

The assay is described as follows: IUF_NPC3_neuronal_differentiation_120hr: Leibniz Research Institute for Environmental Medicine (IUF) 120-hour Neuronal Differentiation Assay (NPC3) (AID 2284301). On the procedure:
IUF_NPC2-5 is a cell-based, multiplexed assay that uses hNPC, a human primary neural progenitor cells, with measurements taken at 72 or 120 hours after chemical dosing in a 96-well plate. Human neural progenitor cells (hNPC) are generated from human fetal brain cortex at gestational week (GW) 16-19. In the neural progenitor cell migration and differentiation assay (NPC2-5), hNPCs grown as spheres are plated on an extracellular matrix and migrate and differentiate out of the sphere core. The processes radial glia migration, neuronal and oligodendrocyte migration as well as neuronal differentiation, neuronal morphology and oligodendrocyte differentiation are studied using automated phase contrast imaging and automated fluorescence imaging in combination with high content image analysis. In parallel, the cell viability is assessed using an alamar blue viability assay and the cytotoxicity using a lactate dehydrogenase dependent membrane integrity assay.IUF_NPC3_neuronal_differentiation_120hr is one of 12 assay components measured from the IUF_NPC2-5 assay. Neuronal differentiation is determined as the number of all TUBB3 positive cells in percent of the number of Hoechst-positive nuclei in the total neurosphere migration area (see IUF_NPC2a_ glia_migration_120hr) after 120 hr of migration/differentiation. Neurons are automatically identified using a convolutional neural network (CNN) that was trained using manually annotated images of differentiated neurons. Data from the IUF_NPC3_neuronal_differentiation_120hr component was analyzed at the endpoint IUF_NPC3_neuronal_differentiation_120hr in the positive analysis fitting direction relative to DMSO as the negative control and baseline of activity. Using a type of differentiation reporter, gain or loss-of-signal activity can be used to understand developmental effects.
Culture protocol: After the cell expansion period the cells are cultured for up to four weeks in which they are passaged every week as described in 3.6. Between one to three days after passaging spheres at a size of 0.3 mm are picked for the test method. For the assessment of neural progenitor cell migration and differentiation, the spheres are plated on poly-D-lysine/laminin coated 96-well flat bottom plates in differentiation medium (N2) to initiate migration and differentiation. Thereby one 0.3 mm big sphere is plated in the middle of a well. The differentiation medium consists of DMEM and Ham's F12 at a ratio of 3 to 1 supplemented with 1% N2 and 1% penicillin and streptomycin. Within 5 days NPCs radially migrate out of the sphere core and differentiate into radial glia cells (nestin positive), neurons (TUBB3 positive), oligodendrocytes (O4 positive) and astrocytes (GFAP positive). Cultivation during the test method is performed at 37C and 5% CO2 at a ph of 7.2-7.6.Exposure: 0.3 mm big hNPC are plated in the already prepared test conditions. Exposure starts at day 0 of differentiation and is continued over five days of differentiation until the experiment is terminated. Cells are fed with fresh medium at day 3 of differentiation. Therefore, half of the test condition solution (e.g. solvent control or compound dilution) is replaced by freshly prepared test condition solution.Test Method: Migration distance and cytotoxicity is determined after 72 hours based on brightfield images of each well. The assay is terminated by the assessment of cell viability and cytotoxicity as well as cell fixation after 120 h. Immunocytochemistry is performed for Hoechst positive nuclei, TUBB3 positive neurons and O4 positive oligodendrocytes. On the ICC images, migration after 120 hours, neuronal and oligodendrocyte number, neuronal morphology and neuron/oligodendrocyte specific migration is assessed. immunocytochemical staining (ICC) generates an image for each sphere. The plates are scanned using an automated high content imaging device and all nuclei and their positions are determined automatically based on their intensity and size. […]
Consider `CS(=O)(=O)c1cc(C(F)(F)F)ccc1C(=O)c1cnoc1C1CC1`, for which the molecule was classed as inactive.
The same measure, in the same setting: next, `CCSC(=O)N1CCCCCC1`: “inactive”.
For `CCOP(=O)(OCC)Oc1nc(Cl)c(Cl)cc1Cl`, the molecule was classed as inactive.
In the case of `CCNC(=O)NC(=O)C(C#N)=NOC`, the AC50 is 318 nM (active).
As to `CNC(=O)Oc1cccc2ccccc12`, the result was inactive.
In the case of `Cc1c(COC(=O)[C@@H]2[C@H](/C=C(\Cl)C(F)(F)F)C2(C)C)cccc1-c1ccccc1`, the molecule was classed as inactive.
Same read-out and setting: to `CS(=O)(=O)c1ccc(C(=O)C2C(=O)CCCC2=O)c([N+](=O)[O-])c1` belongs “inactive”; to `CC1(C)C(C=C(Cl)Cl)C1C(=O)OC(C#N)c1cccc(Oc2ccccc2)c1` (stereo unspecified), “inactive”; to `O=C(Nc1ccccc1-c1ccc(Cl)cc1)c1cccnc1Cl`, “inactive”.
The same measure, in the same setting: next, `COP(=S)(OC)SCn1nnc2ccccc2c1=O`: “inactive”; `CO/N=C(/C1=NOCCO1)c1ccccc1Oc1ncnc(Oc2ccccc2Cl)c1F`: “inactive”.
Still for that read-out and setting: to `COC(=O)N(C(=O)N1CO[C@@]2(C(=O)OC)Cc3cc(Cl)ccc3C2=N1)c1ccc(OC(F)(F)F)cc1` belongs “inactive”; to `CC(C)(C)C(=O)C(Oc1ccc(Cl)cc1)n1cncn1` (stereo unspecified), “inactive”; to `C=C(C)CN(CC)c1c([N+](=O)[O-])cc(C(F)(F)F)cc1[N+](=O)[O-]`, “inactive”.
Take `CN/C(=N\[N+](=O)[O-])NCc1cnc(Cl)s1`: the molecule was called inactive.
Still for that read-out and setting: next, `N#CN=C1SCCN1Cc1ccc(Cl)nc1`: “inactive”.
